The values below come from PubChem BioAssay (NCI).

What all share (experiment): NCI-60 one-dose screen, 48 h (100 = growth as untreated, 0 = no growth, -100 = all killed)
One test has as its system HCT-15 colon. To be noted: 10 µM unless noted.
A further test has as its system HT29 colon. To be noted: 10 µM unless noted.
Another test relates to SNB-75 CNS. To be noted: 10 µM unless noted.
The next test concerns SNB-19 CNS. To be noted: 10 µM unless noted.
The next test concerns U251 CNS. To be noted: 10 µM unless noted.
The subject of another test is PC-3 prostate. To be noted: 10 µM unless noted.
The test system of another test is SK-MEL-5 melanoma. To be noted: 10 µM unless noted.
In the next test the test system is UACC-62 melanoma. To be noted: 10 µM unless noted.
A further test relates to LOX IMVI melanoma. The following applies: 10 µM unless noted.
The next test has as its system SK-MEL-28 melanoma. The following applies: 10 µM unless noted.
The subject of the next test is EKVX NSCLC. To be noted: 10 µM unless noted.
The test system of the next test is SN12C renal. To be noted: 10 µM unless noted.
In the next test the test system is UO-31 renal. To be noted: 10 µM unless noted.
The next test deals with TK-10 renal. The following applies: 10 µM unless noted.
The next test relates to ACHN renal. To be noted: 10 µM unless noted.
A further test concerns CAKI-1 renal. The following applies: 10 µM.
The test system of a further test is A498 renal. To be noted: 10 µM unless noted.
For another test, the system named is CCRF-CEM leukemia. To be noted: 10 µM unless noted.
A further test has as its system MOLT-4 leukemia. The following applies: 10 µM unless noted.

This is part of a sample that, as a whole, favours compounds with a hit. Of some 83,000 tested, about 20% had one in any assay.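 Plates (96-well) were seeded with cells, treated with compound at one concentration, and incubated for 48 hours before percent growth was determined.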 A number with no mark means an inactive call. Activity calls are given as the source filed them. How the source made its calls: active means growth percent below 10; inactive means the rest.

For `C=CCn1c(SCC(=O)Nc2ccc(OC)cc2)nnc1-c1ccc(Cl)cc1`, the growth in the test with HCT-15 colon is 73.7%; in the test on HT29 colon it was 105%; in the test on SNB-75 CNS, 97.4%; with SNB-19 CNS, 91.7%; in the test with U251 CNS it was 105%; in the test on PC-3 prostate, 95.1%. For the same compound, the growth in the test on SK-MEL-5 melanoma is 96.4%; with UACC-62 melanoma it was 81.5%; in the test on LOX IMVI melanoma, 93.8%; in the test with SK-MEL-28 melanoma, 92.5%; with EKVX NSCLC it was 92.5%; in the test on SN12C renal it was 92.7%. For the same compound, the growth is 73.5% in the test with UO-31 renal; 97.9% with TK-10 renal; 92.8% in the test on ACHN renal; 84.6% in the test with CAKI-1 renal; 98.2% in the test with A498 renal; 117% with CCRF-CEM leukemia. For the same compound, the growth in the test on MOLT-4 leukemia is 84.2%.

For `CN1CCN(Cc2ccc(NC(=O)c3cncc(C#Cc4[nH]nc5ncncc45)c3)cc2C(F)(F)F)CC1`, the growth with HCT-15 colon is 65.4%; in the test with HT29 colon, 25.8%; in the test on SNB-75 CNS, 78.2%; with SNB-19 CNS, 97.3%; with U251 CNS, 76.8%; in the test with PC-3 prostate, 81.3%. The growth was 71.2% with SK-MEL-5 melanoma; 39.6% in the test on UACC-62 melanoma; 13% in the test with LOX IMVI melanoma; 37.7% with SK-MEL-28 melanoma; 108% with EKVX NSCLC; 48.1% with SN12C renal. For the same compound, the growth is 82.8% in the test on UO-31 renal; 94.7% with TK-10 renal; 59.1% with ACHN renal; 59.4% in the test on CAKI-1 renal; 51% in the test on CCRF-CEM leukemia; 47.2% with MOLT-4 leukemia.

On to `CC(=O)c1sc(Nc2cccc(Nc3nc(C)c(C)s3)c2)nc1C`, for which the growth in the test with HCT-15 colon was 44.9%; in the test on HT29 colon it was 70%; in the test with SNB-75 CNS, 62.9%; in the test on SNB-19 CNS, 90.9%; in the test with U251 CNS, 65.7%; with PC-3 prostate, 51.3%. Further, the growth in the test on SK-MEL-5 melanoma is 55.8%; in the test with UACC-62 melanoma, 48.8%; in the test with LOX IMVI melanoma, 48.1%; in the test with SK-MEL-28 melanoma, 71.5%; in the test with EKVX NSCLC, 68.8%; with SN12C renal, 55%. Further, the growth is 32.2% in the test on UO-31 renal; 53.6% in the test on TK-10 renal; 36.5% with ACHN renal; 28.1% in the test on CAKI-1 renal; 27.7% in the test on A498 renal; 61.2% in the test on CCRF-CEM leukemia. In addition, the growth with MOLT-4 leukemia was 38.3%.

On to `CS(=O)(=O)c1nccc(-c2c(-c3ccc(F)c(OCCc4ccc(F)cc4)c3)nc3sccn23)n1`, for which the growth in the test with HCT-15 colon was -0.659% (active); in the test on HT29 colon it was 7.43% (active); in the test on SNB-75 CNS, 67.8%; in the test with SNB-19 CNS it was 0.358% (active); in the test on U251 CNS, 71.4%; in the test with PC-3 prostate, -62.2% (active). Also, the growth was 92.1% with SK-MEL-5 melanoma; 57.9% with UACC-62 melanoma; 51.5% in the test on LOX IMVI melanoma; -71.5% (active) in the test on SK-MEL-28 melanoma; -66.3% (active) with EKVX NSCLC; 62.4% with SN12C renal. In addition, the growth was -51.8% (active) with UO-31 renal; 84.8% with TK-10 renal; 45.2% in the test with ACHN renal; 44.7% in the test on CAKI-1 renal; 29.1% with A498 renal; 56.4% in the test with CCRF-CEM leukemia. Further, in the test with MOLT-4 leukemia, the growth was 14.4%.

In the case of `CN1CCN(c2ccc(C(=O)Nc3cccc(-c4cn(-c5ccc(S(N)(=O)=O)cc5)nn4)c3)cc2C(F)(F)F)CC1`, the growth in the test on HCT-15 colon was 41.1%; with HT29 colon it was 16.7%; in the test on SNB-75 CNS, 64.9%; in the test on SNB-19 CNS, 86.6%; in the test with U251 CNS, 59.6%; with PC-3 prostate it was 69.8%. Further, the growth in the test with SK-MEL-5 melanoma was 90.6%; in the test on UACC-62 melanoma it was 82.7%; in the test on LOX IMVI melanoma it was 23.1%; in the test with SK-MEL-28 melanoma, 72.7%; in the test on EKVX NSCLC, 89.9%; in the test on SN12C renal, 92.4%. For the same compound, the growth in the test with UO-31 renal was 86.9%; in the test with TK-10 renal, 117%; in the test with ACHN renal, 87.6%; in the test on CAKI-1 renal, 73.8%; with A498 renal, 97.6%; in the test on CCRF-CEM leukemia, 70.8%. The growth with MOLT-4 leukemia is 13.2%.

Consider `COc1ccc(-c2nc3cc(Cl)c(Cl)cc3n2CC(=O)N=Nc2c(O)[nH]c3ccccc23)cc1`, for which the growth was 30.6% in the test on HCT-15 colon; 78.9% in the test with HT29 colon; 60% in the test with SNB-75 CNS; 91.3% in the test with SNB-19 CNS; 71% with U251 CNS; 76.1% with PC-3 prostate. Moreover, the growth in the test with SK-MEL-5 melanoma was 53.6%; with UACC-62 melanoma, 68.1%; in the test with LOX IMVI melanoma it was 9.62% (active); in the test on SK-MEL-28 melanoma it was 74.7%; in the test with EKVX NSCLC, 72.4%; in the test with SN12C renal, 38.4%. In addition, the growth in the test on UO-31 renal is 76.9%; with TK-10 renal it was 95.7%; with ACHN renal it was 50.8%; with CAKI-1 renal it was 56.5%; in the test on CCRF-CEM leukemia, 39.9%; in the test with MOLT-4 leukemia, 47.4%.

With `O=C1Nc2ccc(Cl)cc2/C1=C/c1ccc(OCc2ccc(Br)cc2F)cc1`, the growth with HCT-15 colon was 102%; in the test on HT29 colon, 104%; in the test on SNB-75 CNS, 100%; in the test with SNB-19 CNS, 100%; in the test on U251 CNS it was 97.4%; with PC-3 prostate, 93%. For the same compound, the growth in the test with SK-MEL-5 melanoma was 92.6%; in the test with UACC-62 melanoma, 93.6%; in the test with LOX IMVI melanoma, 92.7%; in the test with SK-MEL-28 melanoma, 105%; with EKVX NSCLC, 97.5%; in the test on SN12C renal it was 103%. Further, the growth was 84.4% with UO-31 renal; 116% with TK-10 renal; 103% in the test on ACHN renal; 84.3% in the test with CAKI-1 renal; 94.2% with CCRF-CEM leukemia; 98.9% in the test with MOLT-4 leukemia.

On to `O=C(Nc1cc(Cl)cc(Cl)c1)Nc1ccc2oc(=O)ccc2c1`, for which the growth with HCT-15 colon is 8.08% (active); with HT29 colon, 16.2%; with SNB-75 CNS it was 39.3%; in the test with SNB-19 CNS, 13.3%; in the test with U251 CNS, 6.21% (active); with PC-3 prostate, 1.84% (active). In addition, the growth is 29.6% in the test with SK-MEL-5 melanoma; 2.84% (active) in the test on UACC-62 melanoma; 14.8% in the test with LOX IMVI melanoma; 9.09% (active) in the test with SK-MEL-28 melanoma; 17% with EKVX NSCLC; 4.07% (active) in the test with SN12C renal. The growth in the test on UO-31 renal is 3.75% (active); in the test with TK-10 renal, 18.6%; in the test on ACHN renal it was 4.26% (active); in the test on CAKI-1 renal, 7.57% (active); in the test on A498 renal it was -8.24% (active); in the test with CCRF-CEM leukemia it was 24.9%. Besides, the growth in the test on MOLT-4 leukemia was 12.4%.
